# Compound activity: PubChem, National Center for Advancing Translational Sciences (NCATS)
# ATXN2 expr inh: reduces ATXN2 reporter expression in HEK-293 cells; actives 0.72% (n = 360,000); Potency, µM (top dose mostly 57 µM), without a hit: top-dose activity change, negative = inhibition, hits mostly inhibitors; HEK-293 ATXN2-luciferase reporter, luminescence, 24 h; AID 1745845; note: potency is the fitted concentration of half-maximal effect; % is set by controls: 0 for no effect and ±100 for the full control effect; nearly all actives have a fitted effect of over 55% in size
#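 ATXN2-luciferase reporter cells (luciferase flanked by upstream and downstream ATXN2 gene portions) were treated 24 h at 37 °C with compounds at up to 57 uM. SteadyGlo luminescence gave expression; GF-AFC fluorescence gave viability.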
# ATXN viability: viability counter-screen for ATXN expression inhibitors. S2 cells (HEK-293 line with an ATXN2-luciferase reporter) viability, CellTiter-Fluor protease fluorescence, 24 h. Potency, µM (titrated, usually from 56.7 µM), most hits filed as cytotoxic. actives 0.49% (n = 400,000). AID 651635; note: potency is the fitted concentration of half-maximal effect; nearly all actives have a fitted effect of over 40% in size
# HT1080 IDH1KD tx: toxicity to HT-1080 IDH1 knockdown cells (counter line); HT-1080 IDH1 knockdown viability, ATP luminescence, 48 h; Potency, µM (doses to about 46.1 µM), inactives show top-dose activity, negative = toxicity, usual class: cytotoxic; actives 2% (n = 360,000);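 note: potency is the fitted concentration of half-maximal effect; 0% = DMSO wells and -100% = cell-free medium wells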
#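 Using the IDH1-knockdown HT-1080 line run in the same batch and compound series as the NT line, viability after 48 h at 37 °C was determined by CellTiter-Glo luminescence and expressed as % activity.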
# HT1080NT lethal: kills 2HG-producing HT-1080-NT fibrosarcoma cells | HT-1080-NT fibrosarcoma viability, CellTiter-Glo ATP luminescence, 48 h | Potency, µM (highest dose often 46.1 µM), without a hit: at the highest dose activity, negative = less viability, usual class: cytotoxic | actives 1.6% (n = 360,000);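 note: NT is the 2HG producing partner of a matched IDH1 knockdown line; potency is the fitted concentration of half-maximal effect; 0% = DMSO-treated cells and -100% = media-only wells without cells; nearly all actives have a fitted effect of over 55% in size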
#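 Fibrosarcoma NT cells, 750 per well in 5% FBS RPMI, were exposed to compound for 48 hours. Viability: CellTiter-Glo luminescence.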
# KB-V1 cytotox: kills drug-selected multidrug resistant KB-V1 cells; KB-V1 MDR cells viability, CellTiter-Glo, 72 h; Potency, µM (highest dose often 46.1 µM), usual class: cytotoxic; actives 3.4% (n = 400,000); AID 1347076; note: potency is the fitted concentration of half-maximal effect; % is set by controls: 0 for no effect and ±100 for the full control effect; nearly all actives have a fitted effect of over 60% in size
#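 Cells of the MDR subline KB-V1 are plated, dosed with compound at multiple concentrations, and incubated 72 h at 37 degrees C; CellTiter-Glo is then added and luminescence read after 10 min.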
# KB-3-1 tox: KB-3-1 parental cell cytotoxicity. Potency, µM (titrated, usually from 46.1 µM), hits mostly cytotoxic. KB-3-1 viability, CellTiter-Glo ATP luminescence, 72 h. AID 1347075. actives 1.4% (n = 400,000); note: potency is the fitted concentration of half-maximal effect; % is set by controls: 0 for no effect and ±100 for the full control effect; nearly all actives have a fitted effect of over 60% in size
#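 Multi-concentration cytotoxicity screen in KB-3-1 cells grown in DMEM lacking phenol red with 10% FBS. After 72 h at 37 °C with compound, ATP-dependent luminescence was recorded.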
# SK-N-SH 3D tox: reduced viability of SK-N-SH 3D spheroids, orthogonal test | Potency, µM (top dose mostly 30.7 µM), most hits filed as inhibitors | actives 70% (n = 65) | shares compounds with ATXN2 expr inh | AID 1347135 | SK-N-SH 3D spheroid viability, PI/Hoechst imaging, 72 h
# SJ-GBM2 3D tox: lowers viability of SJ-GBM2 3D spheroids. actives 80% (n = 65). shares compounds with ATXN2 expr inh. Potency, µM (highest dose often 30.7 µM), most hits filed as inhibitors. SJ-GBM2 3D spheroid viability, PI/Hoechst imaging, 72 h
# Daoy 3D tox: reduced viability of Daoy 3D spheroids, orthogonal test; shares compounds with ATXN2 expr inh; Daoy 3D spheroid viability, PI/Hoechst imaging, 72 h; Potency, µM (titrated, usually from 30.7 µM), hits mostly inhibitors; actives 50% (n = 65); AID 1347137
# TC32 3D caspase: caspase activation in TC32 3D spheroids, orthogonal test; AID 1347138; actives 30% (n = 65); TC32 3D spheroids, caspase-3/7 fluorescence imaging, 24 h; Potency, µM (top dose mostly 30.7 µM), hits mostly inhibitors; shares compounds with ATXN2 expr inh
# TC32 3D tox: kills TC32 spheroids in orthogonal 3D test | shares compounds with ATXN2 expr inh | Potency, µM (series often up to 30.7 µM), usual class: inhibitors | actives 60% (n = 65) | TC32 3D spheroid viability, PI/Hoechst imaging, 72 h | AID 1347139
# MG63 spheroid: MG-63 (6-TG R) 3D spheroid viability loss | shares compounds with ATXN2 expr inh | MG-63 (6-TG R) 3D spheroid viability, PI/Hoechst imaging, 72 h | Potency, µM (top dose mostly 30.7 µM), most hits filed as inhibitors | actives 50% (n = 65)
# RD spheroid: kills RD rhabdomyosarcoma spheroids in orthogonal 3D test. AID 1347141. Potency, µM (highest dose often 30.7 µM), usual class: inhibitors. actives 50% (n = 65). RD rhabdomyosarcoma 3D spheroid viability, PI/Hoechst imaging, 72 h. shares compounds with ATXN2 expr inh
# The depositor's hits bear a star; i = inactive; ? = inconclusive; / = no result given. Only some compounds are listed: those with a hit (about 6.2% of all), similar ones and a draw of the others. Calls come from the whole dose curve; as a rule, active = well fitted curve in the direction sought with a large enough effect; inconclusive = small, poorly fitted or top-dose-only effect, or another doubt; inactive = no such curve, though single readings can be large; an effect the other way counts as inactive or inconclusive.
SMILES,ATXN2 expr inh,ATXN viability,HT1080 IDH1KD tx,HT1080NT lethal,KB-V1 cytotox,KB-3-1 tox,SK-N-SH 3D tox,SJ-GBM2 3D tox,Daoy 3D tox,TC32 3D caspase,TC32 3D tox,MG63 spheroid,RD spheroid
CN(C)/N=N/c1nc[nH]c1C(N)=O,-27.0%,i,/,/,/,/,i,?,i,i,i,i,i
COC(=O)Nc1nc2ccc(S(=O)c3ccccc3)cc2[nH]1 (centres undefined),-11.8%,?,/,/,/,/,?,0.574µM*,?,?,0.644µM*,?,?
C[C@@]12O[C@@H](C[C@]1(O)CO)n1c3ccccc3c3c4c(c5c6ccccc6n2c5c31)CNC4=O,3.06µM*,/,/,/,/,/,1.44µM*,0.144µM*,1.14µM*,2.56µM*,5.11µM*,12.8µM*,8.1µM*
COc1cccc2c1C(=O)c1c(O)c3c(c(O)c1C2=O)C[C@@](O)(C(=O)CO)C[C@@H]3O[C@H]1C[C@H](N)[C@H](OC2CCCCO2)[C@H](C)O1 (some centres undefined),1.53µM*,/,/,/,?,?,0.287µM*,0.722µM*,1.44µM*,1.44µM*,1.02µM*,?,?
O=C(C1CCC(Cn2c(=O)c3sccc3n(Cc3ccc(F)cc3)c2=O)CC1)N1CCOCC1 (centres undefined),-9.2%,i,/,/,i,i,/,/,/,/,/,/,/
Cc1ccc(C(=O)NCCCn2ccnc2)cc1[N+](=O)[O-],?,i,?,-11.7%,i,i,/,/,/,/,/,/,/
CCCCc1nc2cc(C=CC(=O)NO)ccc2n1CCN(CC)CC,113.4%,/,/,/,/,/,0.511µM*,0.909µM*,1.62µM*,?,1.44µM*,6.44µM*,1.62µM*
CC(C)(O)Cn1c(NC(=O)c2ccc(-c3cn[nH]c3)s2)nc2cc(CN3CCOCC3)ccc21,6.11µM*,/,/,/,/,/,0.228µM*,0.228µM*,0.644µM*,1.28µM*,1.02µM*,1.44µM*,0.323µM*
COC1=C2C[C@@H](C)C[C@H](OC)[C@@H](O)[C@@H](C)C=C(C)[C@H](OC(N)=O)[C@@H](OC)C=CC=C(C)C(=O)NC(=CC1=O)C2=O,0.769µM*,/,/,/,/,/,1.62µM*,1.62µM*,6.44µM*,?,1.14µM*,i,0.722µM*
Cc1ccc(S(=O)(=O)Nc2cc3c(cc2NCc2ccccc2)n(C)c(=O)n3C)c(C)c1,48.4%,?,/,/,?,i,/,/,/,/,/,/,/
COc1cc(C2Nc3ccccc3NC3=C2C(=O)CC(C)(C)C3)cc(OC)c1OC (centres undefined),-10.5%,i,-7.5%,-1.3%,i,i,/,/,/,/,/,/,/
COc1ccc(-c2nc(NC(C)=O)sc2-c2ccccc2)cc1,/,i,?,?,i,i,/,/,/,/,/,/,/
Cc1c2oc3c(C)ccc(C(=O)N[C@@H]4C(=O)N[C@H](C(C)C)C(=O)N5CCC[C@H]5C(=O)N(C)CC(=O)N(C)[C@@H](C(C)C)C(=O)O[C@@H]4C)c3nc-2c(C(=O)N[C@@H]2C(=O)N[C@H](C(C)C)C(=O)N3CCC[C@H]3C(=O)N(C)CC(=O)N(C)[C@@H](C(C)C)C(=O)O[C@@H]2C)c(N)c1=O,1µM*,?,/,/,/,/,0.0029µM*,0.0181µM*,0.0256µM*,?,0.0323µM*,0.0288µM*,0.0204µM*
CCCCn1c(=O)nc2n(-c3ccc(Br)cc3)c3ccccc3cc-2c1=O,-3.8%,i,/,/,i,i,/,/,/,/,/,/,/
CCOC(=O)c1cnn(CCOC(=O)c2ccc(OC)cc2)c1NC(=O)c1ccc(OC)cc1,-14.2%,i,-4.2%,-4.3%,?,i,/,/,/,/,/,/,/
Nc1ccn([C@@H]2O[C@H](CO)[C@H](O)C2(F)F)c(=O)n1,0.217µM*,/,/,/,/,/,?,0.144µM*,?,i,0.323µM*,0.574µM*,?
C/C=C(\C)NNC(=O)Cc1ccc(OC)cc1,/,/,/,/,i,i,/,/,/,/,/,/,/
O=C(Cc1ccc(Cl)cc1)Nc1ccccc1C(=O)N1CCCC1,-17.4%,i,-0.4%,-3.7%,i,i,/,/,/,/,/,/,/
